Bioassay records: PubChem, National Center for Advancing Translational Sciences (NCATS)
Shown are actives, neighbours in structure and some others; about 10% of the full set was active somewhere.
VDR inhibitor: inhibitors of human vitamin D receptor. P11473. Potency, µM, inactives show max response, negative = inhibition, actives largely listed as inhibitors. VDR-SRC2-3 peptide fluorescence polarization, 2 h. 400,000 compounds, 0.93% hits; further: potency means the concentration at half of the fitted maximal effect
Target sequence (P11473 whole entry, looked up): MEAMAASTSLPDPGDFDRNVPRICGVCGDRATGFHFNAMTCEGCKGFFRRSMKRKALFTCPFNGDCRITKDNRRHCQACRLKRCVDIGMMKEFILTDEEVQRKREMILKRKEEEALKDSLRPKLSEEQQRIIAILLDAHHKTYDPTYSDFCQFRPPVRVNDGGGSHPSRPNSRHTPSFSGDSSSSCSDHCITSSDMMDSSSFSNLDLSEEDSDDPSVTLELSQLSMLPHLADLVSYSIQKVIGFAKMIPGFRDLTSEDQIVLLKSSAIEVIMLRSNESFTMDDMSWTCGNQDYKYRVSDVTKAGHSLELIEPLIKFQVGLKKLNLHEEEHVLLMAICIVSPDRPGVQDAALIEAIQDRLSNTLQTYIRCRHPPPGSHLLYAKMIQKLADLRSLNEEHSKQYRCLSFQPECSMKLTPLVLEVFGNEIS
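Compounds are added to VDR with labelled SRC2-3 coactivator peptide and held 2 h at room temperature. Inhibition of the VDR–peptide interaction is then read as a change in fluorescence polarization.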
MmCpn inh: inhibitors of Methanococcus maripaludis chaperonin TRiC (MmCpn); purified Mm-Cpn ATPase, ADP Transcreener TR-FRET; Potency, µM (doses to about 76.9 µM), for the others: at the highest dose activity, negative = inhibition, most hits filed as inhibitors; 330,000 compounds, 0.031% hits; AID 504842; further: potency means the concentration at half of the fitted maximal effect; nearly all actives have a fitted effect of over 80% in size
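TR-FRET (320 nm excitation; 590 and 665 nm emission) reports ADP made from 10 uM ATP by 25 nM enzyme; compounds were preincubated 10 min, reaction run 30 min, both at 37°C.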
CCT chaperon mod: modulators of cytosolic chaperonin (CCT/TRiC) activity; purified chaperonin ATPase assay, HTRF ADP detection, 30 min; activity change, % (concentration not given with the values), hits read low; 360,000 compounds, 0.3% hits; in the data active means activity change below about -30%
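Nucleotide hydrolysis assay: TRiC at 20–40 nM final (set by batch activity) with 10 uM ATP, 30 min at 37 °C, in presence of 76 uM compound. Detection by competitive ADP HTRF, 30 min ambient.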
PLK1 PBD block: blocks phosphopeptide binding to human PLK1 polo-box domain; P53350; Plk1 PBD binding of FITC phosphopeptide, fluorescence polarization; Potency, µM, for the others: max response, negative = inhibition, hits mostly inhibitors; 360,000 compounds, 2.8% hits; AID 720504; further: potency means the concentration at half of the fitted maximal effect; series mostly up to about 57 µM; nearly all actives have a fitted effect of over 65% in size
G9a inh: inhibitors of human histone lysine methyltransferase G9a; Q96KQ7; G9a H3K9 monomethylation, AlphaScreen, 2 h; Potency, µM (highest dose often 102 µM), for inactives: at the highest dose activity, negative = inhibition, actives largely listed as inhibitors; 350,000 compounds, 8.8% hits; further: potency means the concentration at half of the fitted maximal effect; nearly all actives have a fitted effect of over 75% in size
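G9a (20 nM) was preincubated 15 min with compound, then reacted 2 h at room temperature with 500 nM biotin-H3K9 peptide and 20 µM SAM. Monomethyl-H3K9 detected by AlphaScreen using anti-H3K9me1 antibody.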
Sfp inh: inhibitors of Bacillus subtilis Sfp phosphopantetheinyl transferase; 310,000 compounds, 3.5% hits; Q9F4F7; Potency, µM, for inactives: largest response in the series, negative = inhibition, most hits filed as inhibitors; Biochemical Sfp PPTase activity, qHTS;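 further: the enzyme is Sfp with the accession as filed and its product quenches rhodamine fluorescence; potency means the concentration at half of the fitted maximal effect; 0% = enzyme reaction without inhibitor and -100% = no enzyme wells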
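Fluorescence-quenching assay with 15 nM Sfp, 5 uM rhodamine-CoA and 12.5 uM BHQ-2-labelled ybbR peptide in pH 7.6 Hepes/MgCl2 buffer. Enzyme was pre-incubated with compound for 15 min at room temperature. Rate was taken from the 30-min fluorescence change (525/598 nm).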
The depositor's hits bear a star; ? = inconclusive; / = no result given; [ ] = dose if it differs, or a comment. Unless noted, the call rests on the fitted dose curve; in most records, active means well fitted curve in the direction sought with a large enough effect; inconclusive means small, poorly fitted or top-dose-only effect, or another doubt; inactive means no such curve, though single readings can be large; an effect the other way counts as inactive or inconclusive. Unless noted, on the % scale 0 is the no-effect control and ±100 the full control effect.

SMILES	VDR inhibitor	MmCpn inh	CCT chaperon mod	PLK1 PBD block	G9a inh	Sfp inh
COCCNC(=O)C(=O)Nc1c2c(nn1-c1ccccc1)CS(=O)(=O)C2	9%	/	/	/	?	/
CC(=O)OC[C@@H]1O[C@H](C/C=N\O[C@@H](C)CN2CCCCc3nc(C)c(C)cc32)C=C[C@@H]1OC(C)=O	/	/	/	/	/	23%
Cc1cccc(NC(=O)c2sc3nc4n(c(=O)c3c2C)N=C(c2ccc(F)cc2)CS4)c1C	-2%	/	/	/	11%[59 µM]	/
COc1cccc(C(=O)NNc2c3ccccc3nc3ccccc23)c1	-12%	0%	0	5%	-65%	-16%
Cc1ccc(/C(O)=C2/C(=O)C(=O)N(c3ccccn3)C2c2cccc([N+](=O)[O-])c2)cc1 (stereo unspecified)	-19%	-10%	0	0%	35µM*	1%
COc1ccc(NC(=O)Nc2nc3c(s2)CCCC3)cc1	-8%	0%	-1	4%	79µM*	-6%
COc1ccccc1-c1sc2ccccc2c1-c1ccc(OCCN2CCOCC2)cc1	-12%	40µM*	0	2%	/	/
Nc1c(C(=O)N/N=C/c2ccc(F)cc2)oc2nc(-c3ccccc3)cc(-c3ccco3)c12	25%	-2%	-4	26%	28µM*	-8%
O=C(NCc1ccccc1)C1Nc2ccc(OC(F)(F)F)cc2C2C=CCC12 (stereo unspecified)	-18%	/	-2	-9%	/	/
O=C(O)c1ccc(Cl)c(S(=O)(=O)Nc2ccc3cn[nH]c3c2)c1	-9%	-1%	-2	-29%	45µM*	?
Cc1ccc(N=Nc2ccc(O)c3ncccc23)cc1C	7%	-1%	-3	-5%	?	6%
O=C(COc1ccc(Cl)cc1Cl)Nc1ccc(C(=O)OC2CCCCC2)cc1	-13%	/	/	/	41%[59 µM]	/
Cc1ccc2[nH]c3c(c2c1)CN(C(=O)CN(C)CC1OCCO1)CC3	-2%	-2%	0	-13%	-11%	22%
Cc1cc(C(=O)CCl)c(C)n1CCc1ccc(Cl)cc1	18µM*	-1%	-2	?	?	-30%
CSc1nc2nc3c(cc2c(=O)n1-c1ccccc1C)CCCC3	21%	-2%	0	-3%	7.1µM*	-4%
CCN(CC)CCN(C(=O)CN1C(=O)c2ccccc2C1=O)c1nc2cc3c(cc2s1)OCO3	5%	0%	1	-1%	?	-7%
CNC(=S)NNc1nc(N2CCOCC2)nc(N2CCOCC2)n1	2%	2%	0	-9%	?	2.2µM*
CCN(CC)c1ccc(NC(=O)c2ccc3c(c2)c(C)c(C)n3C)cc1	-9%	-2%	0	6%	3.2µM*	-11%
Cc1cc(C(=O)OCC(=O)NC(C)C)c2ccccc2n1	?	1%	-1	12µM*	-2%	21%
N#CCCSc1ccccc1NC(=O)c1ccc(S(=O)(=O)N2CCCC2)cc1	/	0%	/	/	10µM*	5.6µM*
COC(CNC(=O)C1CCN(S(=O)(=O)c2cccc3nsnc23)CC1)OC	0%	-18%	-75*	3%	8%	8%
CC1CC(C)(C)NC(=S)N1CCCC(=O)Nc1ccc(F)c(F)c1 (stereo unspecified)	-3%	2%	-1	-8%	-33%	17%
O=C(O)c1ccc(-c2ccc(-c3ccccc3)cc2)o1	89µM*	/	/	/	35µM*	?
N#Cc1c(NC(=S)NC(=O)C2CCCC2)sc2c1CCCCC2	-20%	-1%	-11	-22%	35µM*	?
CC1(C)O[C@@H]2O[C@H]([C@H](O)CO/N=C3/[C@H]4O[C@@H]4[C@@H](O)[C@H]4[C@H]3CCn3c(=O)n(-c5ccccc5)c(=O)n34)[C@@H](O)[C@@H]2O1	/	/	/	/	/	15%
Cc1ccc(-c2nc3c(c(=O)[nH]c(=O)n3Cc3ccccc3)n2Cc2ccccc2)o1	-11%	-9%	3	-11%	10µM*	13µM*
CCCNC(=O)c1ccc(-c2nc(CS(=O)(=O)c3ccc(C)cc3)c(C)o2)cc1	2%	/	/	/	?	/
